Screening data deposited in PubChem BioAssay by National Center for Advancing Translational Sciences (NCATS).
GLS inhibitor: blocks human kidney-isoform glutaminase activity | AID 624170 | Potency, µM (titrated, usually from 45.5 µM), without a hit: top-dose activity change, negative = inhibition, hits mostly inhibitors | O94925 | GLS enzymatic activity, qHTS titration | actives 0.21% (n = 410,000); also: % is scaled to controls: 0 for no effect and ±100 for the full control effect
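Compounds were pin-transferred onto hKGA, after which L-glutamine (1 mM solution) and a detection mix of glutamate oxidase, HRP and Amplex Red were added. Initial and 30 min RT fluorescence reads were collected.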
L3MBTL1 inh: inhibitors of human L3MBTL1. actives 0.66% (n = 230,000). AlphaScreen L3MBTL1–H3K9me1 peptide binding. Potency, µM (series often up to 57.1 µM), for inactives: at the top dose activity, negative = inhibition, actives largely listed as inhibitors; also: % is scaled to controls: 0 for no effect and ±100 for the full control effect; nearly all actives have a fitted effect of over 60% in size
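First, the protein-peptide complex forms for 30 min at room temperature (L3MBTL1 50 nM, biotinylated H3K9me1 peptide 75 nM). Next, compounds are pin-transferred and incubated 30 min. Finally, AlphaScreen beads are added and read after 30 min.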
BAZ2B inh: inhibitors of human BAZ2B bromodomain; Potency, µM (titrated, usually from 114 µM), without a hit: at the top dose activity change, negative = inhibition, usual class: inhibitors; AlphaScreen BAZ2B-H3K14Ac peptide displacement; Q9UIF8; actives 4.4% (n = 360,000); also: % is scaled to controls: 0 for no effect and ±100 for the full control effect; nearly all actives have a fitted effect of over 60% in size
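BAZ2B (50 nM) with biotin-H3(5-23)K14Ac peptide (50 nM) in PBS pH 7.4, 0.01% Tween-20, preformed 30 min, then compound 30 min at room temperature; top concentration 110uM. AlphaScreen streptavidin donor/nickel chelate acceptor beads (10 ug/mL final), 20 min dark, signal read.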
JMJD2A Tudor: blocks the human JMJD2A Tudor domain; Potency, µM (highest dose often 114 µM), without a hit: at the highest dose activity change, negative = inhibition, usual class: inhibitors; AlphaScreen JMJD2A-Tudor / H3K4me3 peptide binding; actives 4.4% (n = 390,000); also: % is scaled to controls: 0 for no effect and ±100 for the full control effect; nearly all actives have a fitted effect of over 50% in size
G9a block: inhibitors of human histone lysine methyltransferase G9a. Q96KQ7. G9a H3K9 monomethylation, AlphaScreen, 2 h. Potency, µM (highest dose often 102 µM), for the others: at the top dose activity, negative = inhibition, usual class: inhibitors. actives 8.8% (n = 350,000). AID 504332; also: % is scaled to controls: 0 for no effect and ±100 for the full control effect; nearly all actives have a fitted effect of over 75% in size
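Methyltransferase reactions run at room temperature for 2 h (20 nM enzyme, 500 nM biotin-H3K9 peptide, 20 uM SAM) after a 15 min compound preincubation; product detected by AlphaScreen beads and anti-H3K9me1 antibody.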
HP1b binding inh: HP1-beta chromodomain-methylated histone interaction inhibition; P83916; AlphaScreen HP1-beta / biotin-H3K9me3 peptide binding; Potency, µM (doses to about 114 µM), for the others: top-dose activity change, negative = inhibition, actives largely listed as inhibitors; actives 0.56% (n = 390,000); also: nearly all actives have a fitted effect of over 70% in size
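AlphaScreen: HP1-beta (50 nM) preformed 30 min with biotin-H3(1-18)K9me3 peptide (50 nM) in PBS pH 7.4, 0.01% Tween-20. Compound added for 30 min at RT, then streptavidin donor/nickel chelate acceptor beads (10 ug/mL) for 30 min.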
Starred values were filed as active, the others as inactive; u = inconclusive; x = not tested or not shown; [ ] = another dose, or the depositor's remark. In the library only some 10% were active in any assay of this set; here they are far more common. Calls follow the shape of the dose curve; as a rule, active = well fitted curve in the direction sought with a large enough effect; inconclusive = small, poorly fitted or top-dose-only effect, or another doubt; inactive = no such curve, though single readings can be large; an effect the other way counts as inactive or inconclusive. Potency is read from the fitted curve at half-maximal effect.

SMILES	GLS inhibitor	L3MBTL1 inh	BAZ2B inh	JMJD2A Tudor	G9a block	HP1b binding inh
COc1ccc(/C=C/C(=O)Oc2cc(C)[nH]c(=O)c2[N+](=O)[O-])cc1OC	0%	x	4%	32µM*	-33%	13%
CN(C)c1ccc(C(CNC(=O)c2ccc(C#N)cc2)c2c[nH]c3ccccc23)cc1 (stereo not given)	26%	u	20µM*	40µM*	10µM*	u
c1cncc(Nc2c3ccccc3nc3ccccc23)c1	-13%	x	-35%	-34%	u	-20%
Cc1ccc(Cn2ncn(-c3ccccc3)c2=O)cc1	-4%	4%	1%	2%[57.1 µM]	-1%	49%
O=S(=O)(Nc1ccc(N2CCCCC2)cc1)c1ccc(F)c(F)c1	59%	-14%	32µM*	u	13µM*	-37%
COc1ccc(OC)c(NC(=O)Cn2ncc3c2-c2ccccc2OC3)c1	0%	x	-24%	-13%	5%[59 µM]	24%
S=c1[nH]nc(Nc2ccc(Cl)cc2)s1	-20%	7%	u	-35%	x	2%
O=C(Nc1ccc2c(c1)CCCN2C(=O)c1cccs1)c1ccc(F)c(F)c1	1%	x	-19%	-5%	-23%[59 µM]	36%
Cc1ccc(N2C(=O)/C(=C/c3ccco3)SC2=S)cc1	8%	-20%	u	u	-17%	-16%
CCC(=O)NC(c1ccco1)c1cc(Cl)c2ccccc2c1O (stereo not given)	24%	-6%	-33%	-25%	-1%[0.501 µM]	15%
CCOC(=O)c1c(NC(=O)CSc2nnc(C)c(=O)[nH]2)sc(C)c1-c1ccc(C)cc1	-5%	x	-22%	-34%	-12%[12.7 µM]	7%
O=C(CSc1ccccc1C(=O)O)NC1CCCCCC1	-1%	6%	-3%	10µM*	-37%	-24%
O=[N+]([O-])c1ccccc1-c1ccc(C(=S)N2CCCCC2)o1	-11%	u	25µM*	45µM*	20µM*	50µM*
O=c1[nH]c2cc3c(cc2cc1CN(Cc1ccccc1)Cc1nnnn1Cc1ccco1)OCCO3	-10%	u	x	u	25µM*	-20%
CC(C)N1C(=O)S/C(=C/c2ccc(Sc3nc4ccccc4[nH]3)o2)C1=O	3%	0%	-29%	-23%	71µM*	7%
Cc1ccc(NC2=C(c3ccc(C(F)(F)F)cc3)C(=O)c3ccccc32)cc1C	-17%	x	56µM*	56µM*	2.8µM*	0%
COc1cccc(Nc2nc(N)c([N+](=O)[O-])c(NCc3ccccc3)n2)c1	10%	u	u	u	45µM*	u
Cc1cc(C(F)F)nn1CC(=O)NCc1ccco1	11%	-2%	-33%	-16%	u	1%
COc1ccc(OC)c(CCNC(=O)c2c3c(nc4ccccc24)C(=O)N(C2CCCCC2)C3)c1	-11%	x	-34%	u	-3%[59 µM]	u
O=C(CSc1nc(NS(=O)(=O)c2ccccc2)cc(=O)[nH]1)Nc1ccccc1Cl	-15%	x	u	0%	-17%	20%
O=C(c1ccc(N2CCOCC2)cc1)N1CCCC(Nc2ccccc2)C1 (stereo not given)	u	x	-9%	u	-1%	26%
COc1ccc(-n2cnc3cc(C(=O)NCCC4=CCCCC4)ccc32)cc1	-4%	x	-10%	-21%	-40%[59 µM]	34%
COc1cccc(NC(=O)Cn2c(CCC(=O)O)ccc2-c2ccc(Cl)cc2)c1	41%	-19%	45µM*	-22%	x	-13%
COc1ccc(-n2c(-c3ccccc3)cc3c2CCCC3=O)cc1	8%	32µM*	11µM*	32µM*	13µM*	u
Cc1cccc(C(=O)NC(=S)NNC(=O)COc2c(C)cccc2C)c1	18%	12%	-12%	u	7.9µM*	-20%
